The first test addresses RNF122. Put plainly: pooled miR-30 sensor sort-seq; sequence = guide strand. To be noted: shRNA.
For the sequence TAGAATCCCAATGTTCTGCGTG, the sensor-assay potency score (higher = more potent) is 0.594.
TATATCCGTATCGCTCACTCTG registered a sensor-assay potency score (higher = more potent) of -0.842.
ATAATTGTAACTTCTTGGCATC: the sensor-assay potency score (higher = more potent) was -0.737.
TATCCGTATCGCTCACTCTGTG gave a sensor-assay potency score (higher = more potent) of -0.565.

Another test addresses RNF125. The test is described as above. Conditions: shRNA.
ATACTTATCTATGTACTTCTGA returned a sensor-assay potency score (higher = more potent) of 0.546.
The sequence TTCTTGTAGTGGTCCATACTTA yielded a sensor-assay potency score (higher = more potent) of -0.891.
Turning to TTGTTCTTTAGACTGGTAGCAA, the sensor-assay potency score (higher = more potent) was -0.126.
TTATACTCTGATTTCATTCTTT came in with a sensor-assay potency score (higher = more potent) of 0.204.
The same measure, in the same setting: the figure for TATCTATGTACTTCTGACAAGT is -0.831; for TTATCTATGTACTTCTGACAAG it is -1.25; for TACTTATCTATGTACTTCTGAC it is -0.698.
Take ATGTACTTCTGACAAGTCCGAA: the sensor-assay potency score (higher = more potent) was -1.03.
TTGTTGTTCTTTAGACTGGTAG showed a sensor-assay potency score (higher = more potent) of -0.623.
Consider TGTACTTCTGACAAGTCCGAAT, for which the sensor-assay potency score (higher = more potent) is -0.85.
Take TAGTGGTCCATACTTATCTATG: the sensor-assay potency score (higher = more potent) is -1.8.
TAGACTGGTAGCAATACAGGAA came in with a sensor-assay potency score (higher = more potent) of -0.258.

In a further test the target is RNF14. Described as above. Conditions: shRNA.
For TAAAACATGGTGAACCAGGGTC, the sensor-assay potency score (higher = more potent) turned out to be 0.147.
In turn, TTACTTTGTGTACTTGACGGAA returned a sensor-assay potency score (higher = more potent) of -0.835.
Sequence TTTGAGTTCTTCTCTAGCCACT registered a sensor-assay potency score (higher = more potent) of -1.03.
As for TCATCTTGTTACATCCGTCTAA, the sensor-assay potency score (higher = more potent) turned out to be 0.00357.
With ATGTCATCTTGTTACATCCGTC, the sensor-assay potency score (higher = more potent) is -0.926.
With TATCTTGAAATTCTGTGGCAAA, the sensor-assay potency score (higher = more potent) is -1.02.
Still for that read-out and setting: the figure for TTTCTGAGAACCAATCTTGAGC is -0.733; for TCTAAATTCATCTCCATCGTAA it is 0.0572; for TTTATTAGCCTCATCCGCTTGC it is 0.884.
As to AATATCGTCGTCAACATCCACA, the sensor-assay potency score (higher = more potent) is -1.06.
The sequence TATCGTCGTCAACATCCACAGC registered a sensor-assay potency score (higher = more potent) of -0.981.
On the same count and under the same terms, the figure for TTCTTCTCTAGCCACTCCTTAC is -0.95.

In the next test the target is RNF157. The test is described as above. Conditions: shRNA.
TTGAGTTTGAGTCCCTGACTGC showed a sensor-assay potency score (higher = more potent) of -0.461.
In turn, TTGTACTGCACAGTCTCCGACT displayed a sensor-assay potency score (higher = more potent) of -0.593.
TTCAATTCCATAGATCTCCTGA showed a sensor-assay potency score (higher = more potent) of 0.823.
For the sequence TTGAGTCCCTGACTGCTGCTGT, the sensor-assay potency score (higher = more potent) is 0.522.
In turn, TTCCTCTTCATGCAGCACGGAA had a sensor-assay potency score (higher = more potent) of -1.64.
In the case of TAAGGAAACACAACTGGTCTGT, the sensor-assay potency score (higher = more potent) is 0.685.
As to TTTCGGATATTGACCAGGCTTC, the sensor-assay potency score (higher = more potent) was -1.09.
The sequence TTGTCTTTGGGAATGTAGCTGG came in with a sensor-assay potency score (higher = more potent) of 0.177.
As for TTCCTCAGCACATTTGACGAGC, the sensor-assay potency score (higher = more potent) is -0.263.
Same read-out and setting: the figure for TTGAGTCAAACTTCTCTCCTCC is 0.532.
Still for that read-out and setting: with TACTTGTTTCTGTTTGAGGGGC the figure was 0.142.
On the same count and under the same terms, the figure for TACCATTCTGGAACTCTTCCGT is 0.188.
Note: reference of the scale not given here.
